Most compounds without a hit are left out; they make up all but 0.49% or so of the library.
Tb PFK block – blocks T. brucei phosphofructokinase | AID 485367 | Potency, µM (titrated, usually from 57.5 µM), most hits filed as inhibitors | T. brucei PFK, ADP-Glo luminescence | 330,000 tested, 0.17% active; note: nearly all actives have a fitted effect of over 60% in size
Target sequence (O15648 whole entry, looked up): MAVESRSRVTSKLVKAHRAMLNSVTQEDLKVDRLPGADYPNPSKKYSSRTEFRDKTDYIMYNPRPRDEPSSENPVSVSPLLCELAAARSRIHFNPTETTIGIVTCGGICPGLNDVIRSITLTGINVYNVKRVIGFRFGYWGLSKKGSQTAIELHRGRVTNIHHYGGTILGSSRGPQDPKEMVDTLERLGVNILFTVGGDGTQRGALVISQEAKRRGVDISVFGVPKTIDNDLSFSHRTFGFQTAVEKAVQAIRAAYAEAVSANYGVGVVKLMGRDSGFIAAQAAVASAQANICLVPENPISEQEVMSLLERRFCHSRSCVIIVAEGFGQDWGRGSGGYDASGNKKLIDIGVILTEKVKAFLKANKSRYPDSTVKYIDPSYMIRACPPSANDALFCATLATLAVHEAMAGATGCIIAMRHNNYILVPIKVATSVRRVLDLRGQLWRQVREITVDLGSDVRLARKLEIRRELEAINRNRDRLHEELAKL
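ADP-Glo luminescence quantified ADP after 45 min at room temperature, with 1.25 nM T. brucei PFK, 0.1 mM ATP and 0.5 mM fructose-6-phosphate in pH 8.0 TEA buffer. qHTS titrations up to 57 µM; curves classified by quality.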
Chronic BCR inh – inhibitors of chronic active B-cell receptor signaling; 340,000 tested, 0.05% active; ABC-DLBCL IkBa-CBG/CBR reporter, luminescence ratio, 4 h; Potency, µM (titrated, usually from 46.1 µM), hits mostly inhibitors; active = well fitted inhibition curve with a large enough effect in the signal ratio, with a control signal flat, not every such curve was filed as active; inconclusive = small, poorly fitted or top-dose-only effect, or effect the other way, or a change in a side signal; the % refers to the signal ratio
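Compounds up to 46 uM were incubated four hours with TMD8 cells whose green CBG68 luciferase is fused to IkappaBalpha; red CBR luminescence normalised the signal, and concentration-effect curves were fitted to fusion, red and ratio data.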
ASM inhibitor – blocks human secretory acid sphingomyelinase; placental ASM, HMU-PC fluorogenic substrate, 60 min; Potency, µM (titrated, usually from 57.5 µM), hits mostly inhibitors; 340,000 tested, 0.006% active
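HMU-PC0 cleavage (9 uM final) by human placental ASM, 60 min at 37 °C following 10 min compound exposure at RT; stopped at pH 10, fluorescence Ex 386/Em 447 nm.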
CCT modulator – cytosolic chaperonin activity modulation. purified chaperonin ATPase assay, HTRF ADP detection, 30 min. activity change, % (no concentration beside the values), hits read low. 360,000 tested, 0.3% active. AID 651819; in the data active = activity change below about -30%
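Nucleotide hydrolysis assay: TRiC at 20–40 nM final (set by batch activity) with 10 uM ATP, 30 min at 37 °C, in presence of 76 uM compound. Detection by competitive ADP HTRF, 30 min ambient.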
TCR act – T cell receptor activation; primary human leukocytes, anti-CD3, IL-2 HTRF, 48 h; Potency, µM (doses to about 9.22 µM), actives largely listed as activators; 330,000 tested, under 10 active; AID 504894
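Primary human leukocytes were stimulated with a-CD3 beads plus compounds for 48 hr without co-stimulation; secreted IL-2 was quantified by HTRF using a-IL-2-K (europium cryptate) and a-IL-2-d2, excited at 320nm with acceptor emission read at 665nm.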
Each line names hits and unclear results; the compound was inactive in the other large screens; ! = repeats disagree. Unless noted, calls come from the whole dose curve; as a rule, active = well fitted curve in the direction sought with a large enough effect; inconclusive = small, poorly fitted or top-dose-only effect, or another doubt; inactive = no such curve, though single readings can be large; an effect the other way counts as inactive or inconclusive.

O=C(Nc1ccc(Nc2ccccc2)cc1)c1cc([N+](=O)[O-])ccc1Cl	Chronic BCR inh inconclusive (no result: TCR act)
O=C(NCC1CCCO1)c1c[nH]c2ccc(S(=O)(=O)Nc3cccc(C(F)(F)F)c3)cc2c1=O (stereo unspecified)	none (no result: Tb PFK block, ASM inhibitor, CCT modulator, TCR act)
O=C(Cc1cccs1)N1CCN(S(=O)(=O)c2ccc(Cl)c(C(F)(F)F)c2)CC1	CCT modulator -69
CCNc1c(NS(=O)(=O)c2ccc(OC)c(Cl)c2)c(=O)oc2ccccc12	Chronic BCR inh inconclusive
CN(C)S(=O)(=O)c1cc([N+](=O)[O-])ccc1N1CCCCCC1	CCT modulator -31
CC1CCC(NC(=O)C2CCN(c3nc4ccccc4s3)CC2)CC1 (stereo unspecified)	CCT modulator -36
COc1ccc(N2C(=O)CC(NNC(=O)c3cccnc3)C2=O)cc1 (stereo unspecified)	CCT modulator -43
Cc1ccc(C(=O)NC2CCN(CC(=O)Nc3ccccc3Cl)CC2)cc1	Chronic BCR inh inconclusive, CCT modulator -37
CCC1CCCCN1C(=O)CSc1nc(N)cc(=O)[nH]1 (stereo unspecified)	none
O=C1C2=C(C(=O)c3ccccc31)C1O[C@](c3ccsc3)(Cc3ccccc31)O2	none (no result: ASM inhibitor, CCT modulator, TCR act)
O=C(NCCOC(=O)c1ccc(C(=O)OCCNC(=O)c2cccnc2)s1)c1cccnc1	CCT modulator -55.8
CCc1ccccc1N(CC(=O)N1CCc2ccccc2C1)S(C)(=O)=O	CCT modulator -31
Cc1ccc(C)c(N(C)C(=O)c2ccc3c(=O)n4c(nc3c2)CCCCC4)c1	CCT modulator -72
CC1(c2nnc(-c3ccncc3)o2)CC(c2ccc([N+](=O)[O-])cc2)=NO1 (stereo unspecified)	CCT modulator -62
CNc1c(NS(=O)(=O)c2ccc(OC)c(Cl)c2)c(=O)oc2ccccc12	Chronic BCR inh inconclusive, CCT modulator -63
Cc1cccc(C(C)(C)C)c1OCCCCN1CCCC1	CCT modulator -59.4
COc1ccc(NC(=O)CN(C)C(=O)CCC2CCCC2)cc1	CCT modulator -36
Cc1ccccc1C(=O)Nc1nc(=S)ss1	CCT modulator -57.5
Cc1sc2nc(SCc3ccccc3)n(Cc3ccco3)c(=O)c2c1C	none (no result: TCR act)
Cc1ccc2nc(N3CCC(C(=O)NC4CCCCC4)CC3)sc2c1	none
COc1ccc(CCNc2nc(SCc3ccccc3F)nc3ccccc23)cc1OC	none (no result: Tb PFK block, ASM inhibitor, CCT modulator, TCR act)
CC(C)(C)c1ccccc1OCCCCN1CCCC1	none
COCCNC(=O)CSc1nc2ccccc2c(=O)n1CCCC(=O)NCc1ccccc1	CCT modulator -75
COc1ccc(C(=O)NNc2ncnc3c2cnn3-c2cccc(Cl)c2)cc1OC	none (no result: Tb PFK block, ASM inhibitor, CCT modulator, TCR act)
CC1(C)C2CCC1(C)C(OC(=O)CSc1nc(N)cc(=O)[nH]1)C2 (stereo unspecified)	CCT modulator -70
COc1cc2c(cc1OC)C(COc1cccc(C(F)(F)F)c1)N(C(=O)c1ccc(S(=O)(=O)N3CCCC3)cc1)CC2 (stereo unspecified)	none (no result: Tb PFK block, ASM inhibitor, CCT modulator, TCR act)
COCc1c(C(=O)Nc2cccc(S(=O)(=O)N3CCCCC3)c2)oc2ccccc12	CCT modulator -74
Fc1c(F)c(C(F)(F)F)c(F)c(F)c1N/N=C\c1cccs1	Chronic BCR inh inconclusive, CCT modulator -36.9
CCOc1ccc(N2CC(C(=O)NCC(=O)Nc3ccc(F)c(F)c3F)CC2=O)cc1 (stereo unspecified)	CCT modulator -55
O=C(O)c1cc(-c2ccc(/C=c3\sc4nc5ccc(Br)cc5n4c3=O)o2)ccc1Cl	Tb PFK block 0.85µM (no result: ASM inhibitor, CCT modulator, TCR act)
Cc1ccc(CNC(=O)c2ccc3c(c2)nc(C)n3-c2cccc(F)c2)cc1	none (no result: Tb PFK block, ASM inhibitor, CCT modulator, TCR act)
CCC(C)NC(=O)CSc1nc2c(sc3ccccc32)c(=O)n1CCc1ccccc1 (stereo unspecified)	none (no result: Tb PFK block, ASM inhibitor, CCT modulator, TCR act)
O=C(CCc1ccc(O)c(O)c1)N/N=C/c1ccc2c(c1)OCO2	Tb PFK block 4.3µM, Chronic BCR inh inconclusive
C=CCOc1ccc(C(=O)/C=C2/C(=O)Nc3ccccc32)cc1	Chronic BCR inh inconclusive, CCT modulator -45
CN(CC(=O)Nc1ccc(F)cc1)C(=O)COC(=O)c1ccc(-c2ccccc2)cc1	CCT modulator -31
Cc1c(CCNC(=O)c2c(F)cccc2F)sc2nc(-c3ccc(F)cc3)nn12	none (no result: Tb PFK block, ASM inhibitor, CCT modulator, TCR act)
O=C(NCC(c1ccco1)N1CCc2ccccc21)C(=O)Nc1ccc(F)cc1F (stereo unspecified)	Chronic BCR inh 9.2µM
COc1cccc(N2CC(NC(=O)COc3ccccc3F)CC2=O)c1 (stereo unspecified)	none (no result: Tb PFK block, ASM inhibitor, CCT modulator, TCR act)
CCOc1ccc(NC(=O)N2CCC(C(=O)c3ccc(F)cc3)CC2)cc1	none
COc1ccc(CCNC(=O)C(=O)NCC(c2ccco2)S(=O)(=O)c2cccs2)cc1 (stereo unspecified)	none (no result: Tb PFK block, ASM inhibitor, CCT modulator, TCR act)
CC(=O)Nc1c(Cl)cc(Cl)c2c1Cc1cc(Cl)ccc1-2	CCT modulator -47.9 (no result: Tb PFK block, Chronic BCR inh)
O=C(c1ccc(F)cc1)C1CCN(C(=O)Nc2ccc(F)cc2)CC1	CCT modulator -34
COc1ccc([C@]23Cc4cc(OC)c(OC)cc4C(O2)c2c(c4ccccc4oc2=O)O3)cc1	Chronic BCR inh inconclusive (no result: ASM inhibitor, CCT modulator, TCR act)
Cc1ccc(OCCn2c(Br)nc3c2c(=O)n(C)c(=O)n3C)cc1	none
CS(=O)(=O)c1ccc(S(=O)CC(=O)Oc2ccc(Cl)cc2)c([N+](=O)[O-])c1 (stereo unspecified)	Chronic BCR inh 18µM
CCOc1ccc(NC(=O)CN(C)C(=O)CCC2CCCCC2)cc1OCC	none
Cc1ccc(C(=S)NCS(=O)(=O)c2ccc(C)cc2)cc1	Tb PFK block 27µM, Chronic BCR inh inconclusive (no result: TCR act)
COc1ccc(NC(=O)CCC(=O)c2cc(C)sc2C)cc1	CCT modulator -43
Cc1cc2[nH]c(=O)c(=O)[nH]c2cc1S(=O)(=O)N1CCN(c2cccc(C(F)(F)F)c2)CC1	ASM inhibitor 20µM
COC(=O)c1sc(NC(=O)c2cc3nc(-c4ccc(Br)cc4)cc(C(F)(F)F)n3n2)c(C(=O)OC)c1C	none (no result: Tb PFK block, ASM inhibitor, CCT modulator, TCR act)
C#Cc1ccc([C@@H]2C=C(C(=O)Nc3ccccc3)O[C@H](OCC)[C@H]2CCCO)cc1	ASM inhibitor inconclusive
O=C(Cc1cccs1)N1CCN(S(=O)(=O)c2ccc(F)c(F)c2)CC1	Chronic BCR inh inconclusive
Cc1ccc(Nc2nc3ccccc3n3cnnc23)cc1Cl	Chronic BCR inh inconclusive, CCT modulator -50
O=C(Cn1c(=S)[nH]c2ccccc21)c1ccccc1	CCT modulator -34
O=C(O)CCCC(=O)Nc1ccc(Cl)cc1	CCT modulator -64.9
Cc1ccc(S(=O)(=O)Nc2c(Cl)c(Cl)c(O)c3ccccc23)cc1	Tb PFK block 15.1µM, Chronic BCR inh inconclusive (no result: ASM inhibitor, CCT modulator, TCR act)
O=C(Nc1cccnc1)c1coc(=O)c2ccccc12	Chronic BCR inh 18µM
Cc1ccc2nc(Nc3ccc(C)c(Cl)c3)c3nncn3c2c1	Chronic BCR inh inconclusive
CCOC(=O)c1cnc(Nc2nc3ccccc3o2)nc1CSc1ncccn1	none (no result: Tb PFK block, Chronic BCR inh)
